A selection: hits, their analogues and other compounds. The true share with any hit is near 7.2%.
LASV entry inh = Lassa virus entry inhibition; 1.2% of 300,000 active; Potency, µM (doses to about 37.9 µM), without a hit: top-dose activity change, negative = inhibition, most hits filed as inhibitors; Lassa virus pseudotype entry inhibition, cell reporter; calls by dose curve; tested in HEK293 cells; also: nearly all actives have a fitted effect of over 50% in size
HCV inh = blocks hepatitis C virus. Huh7.5.1 HCVcc-Cre infection, luciferase reporter, 44 h. Potency, µM (top dose mostly 41.8 µM), for inactives: top-dose activity change, negative = inhibition, usual class: inhibitors. 3.4% of 340,000 active. AID 651820
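Reporter virus HCVcc-Cre (~0.5 moi) infects cells exposed to compound; seeding density 1,000 cells/well with 4 h settling beforehand. Luminescence, 15 sec read, taken 44 h post-infection following a 15 min RT substrate incubation.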
Sm TGR block = S. mansoni TGR enzyme inhibition. purified TGR, DTNB reduction, TNB absorbance 405 nm. 3% of 360,000 active. Q962Y6. Potency, µM (series often up to 114 µM), inactives show top-dose activity change, negative = inhibition, most hits filed as inhibitors; also: nearly all actives have a fitted effect of over 60% in size
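TGR 20 nM + NADPH 100 uM (dispensed conc.), cpd preinc 15 min RT; start with NADPH (500 uM addition) then DTNB (15 mM addition). Kinetic TNB absorbance, 405 nm filter. Four-parameter Hill fit across titration.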
RE007 growth inh = less growth of the S. pombe RE007 Vpr strain | S. pombe RE007 Vpr strain, BacTiter-Glo ATP luminescence, 24 h | Potency, µM (top dose mostly 92.2 µM), for the others: at the highest dose activity change, negative = less growth, most hits filed as inhibitors | 0.21% of 360,000 active | AID 651644; active = well fitted falling curve with a large enough effect; inconclusive = small, poorly fitted or top-dose-only effect; inactive = no such curve, though single readings can be large or run the other way; also: nearly all actives have a fitted effect of over 50% in size
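Fission yeast RE007 carrying one integrated HIV-1 vpr copy, seeded at OD 0.01 in PMG+AL medium with 23 nL pinned compound. Grown 24 h at 30 degrees; viability read by BacTiter-Glo luminescence after 5 min.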
MARV entry inh = inhibitors of Marburg virus binding or cell entry. Marburg virus pseudotyped entry inhibition, cell reporter. Potency, µM (highest dose often 37.8 µM), for the others: at the top dose activity change, negative = inhibition, actives largely listed as inhibitors. 1.8% of 300,000 active. AID 540276; calls by dose curve; tested in HEK293 cells
FMDV inh = blocks foot and mouth disease virus. FMDV antiviral cell-based qHTS. Potency, µM (highest dose often 57.9 µM), for the others: at the highest dose activity change, negative = inhibition, most hits filed as inhibitors. 1.2% of 410,000 active; calls by dose curve; tested in HEK293T cells; also: read-out not given here; nearly all actives have a fitted effect of over 45% in size
* = called active by the depositor; ? = inconclusive; / = no result given; [ ] = remark or other dose. Unless noted, calls follow the shape of the dose curve; as a rule, active = well fitted curve in the direction sought with a large enough effect; inconclusive = small, poorly fitted or top-dose-only effect, or another doubt; inactive = no such curve, though single readings can be large; an effect the other way counts as inactive or inconclusive. % is scaled to controls: 0 for no effect and ±100 for the full control effect; potency is read from the fitted curve at half-maximal effect.

SMILES	LASV entry inh	HCV inh	Sm TGR block	RE007 growth inh	MARV entry inh	FMDV inh
COc1ccc(Cl)cc1NC(=S)NCCCN1CCCC1=O	/	-15%	50µM*	-2%	/	3%
Cc1ccc(S(=O)(=O)N(CC(=O)N2CCCCCC2)c2ccccc2)cc1	6.5µM*	10%	-7%	13%	26%	64%
Nc1cc(-c2ccccc2)nn1S(=O)(=O)c1ccc(F)cc1	/	10µM*	-13%	-1%	/	?
Cc1c(C(=O)NCCC2CCCN2C)cnn1-c1nccc(-c2ccccc2F)n1 (configuration not stated)	/	/	/	/	/	-14%
O=C(NCc1ccccc1)c1cccc(COc2ccc(Cl)cc2)c1	?	?	6%	1%	?	10%
COc1cc(/C=C2\SC(=O)NC2=O)ccc1Oc1ccc([N+](=O)[O-])cc1[N+](=O)[O-]	-25%	-5%	-24%	4%	1%[46.1 µM]	-3%
COCc1c(C(=O)NC2CCCC2)cnn1-c1nccc(-c2cccs2)n1	/	/	/	/	/	20%
COc1cccc(-c2cnc(-c3ccncc3)nc2C2CCN(C(=O)Cc3csc(C)n3)CC2)c1	/	/	/	/	/	-17%
CCN(CC)S(=O)(=O)c1ccc(C(=O)NCC2CCCCC2)cc1	7.1µM*	5%	8%	0%	0%[46.1 µM]	-12%
O=C1NC(=O)/C(=C\c2ccc(OCc3cccc(C(=O)O)c3)c(Cl)c2)N1	6.3µM*	-2%	-4%	-8%	?	-65%
O=S(=O)(c1ccc(Cl)cc1)c1ccc(Cl)cc1	/	?	-11%	-4%	-2%	-14%
COc1ccc(-n2c(O)c(/C=C3\C=Nc4ccc(Br)cc43)c(=O)[nH]c2=O)c(OC)c1	?	-18%	?	4%	?	25µM*
COc1cc(C(=O)N2CCCN(c3nc4cc(C)ccc4cc3C#N)CC2)cc(OC)c1OC	-30%	?	-1%	7%	?	?
Cc1cc(C(=O)COC(=O)c2n[nH]c3ccccc23)c(C)n1CC1CCCO1 (configuration not stated)	?	?	-1%	?	7.1µM*	?
O=C(c1ccc(F)cc1)C(CN1CCOCC1)c1ccccc1 (configuration not stated)	?	11µM*	-16%	?	?	8.9µM*
CCOC(=O)c1c(CC(C)C)csc1NC(=O)COC(=O)c1cnc(C)cn1	/	/	/	12%	/	5%
N#CC(C#N)=C1C=CC=CN1/C(=C\c1ccco1)C(=O)c1ccc(-c2ccccc2)cc1	?	?	?	-1%	16µM*	14µM*
Cc1noc(C)c1-c1nc(NC2CC2)c2ccccc2n1	/	/	/	/	/	-22%
Cc1[nH]c2ccccc2c1/C=N/NC(=O)c1cc(-c2ccccc2)n[nH]1	?	?	-1%	-1%	?	-14%
COc1ccc(Nc2nc(CC(C)=O)ns2)cc1OC	-4%	-4%	13µM*	0%	15%	19%
CCOc1ccccc1N1Cc2cc(C)c(C)cc2C1	/	?	?	-15%	/	1%
COc1ccc(NC(=O)CSc2nc3ccccc3c3nc4ccccc4n23)cc1	-18%	?	3%	5%	?	7%
CN(Cc1ccccc1)C(=O)[C@H]1CCC(=O)N1Cc1ccco1	?	-15%	16µM*	-5%	-4%	7%
NS(=O)(=O)c1ccc2ccccc2c1	-4%	23%	-9%	3%	-1%[46.1 µM]	6%
O=C(NC1(C(F)(F)F)Oc2ccc(Cl)cc2O1)N1CCC2(CC1)OCCO2 (configuration not stated)	-25%	?	45µM*	17%	?	-15%
SMILES	LASV entry inh	HCV inh	Sm TGR block	RE007 growth inh	MARV entry inh	FMDV inh
Cc1nc(-c2ccccc2)sc1-c1n[nH]c(=S)n1C	11%	8%	8%	5%	19%	28%
O=C(CCS(=O)(=O)c1ccc(Br)cc1)Nc1ccc2c(c1)OCO2	0%	4%	40µM*	13%	19%	43%
Cc1cc(C)c(NC(=O)C2CCN(c3nn4c(=O)cc(C)nc4s3)CC2)c(C)c1	7%[46.1 µM]	/	11%	/	14%[46.1 µM]	2%
Clc1cccc(OCCOCCN2CCNCC2)c1Cl	3%	?	/	1%	13µM*	-19%
CC(C)(C)OC(=O)c1c(N)n(Cc2ccco2)c2nc3ccccc3nc12	5%	?	28µM*	2%	-20%	-22%
CCOC(=O)c1sc(NC(=O)c2sccc2C)cc1C	?	10µM*	5%	-19%	?	38%
COc1cccc(CN(C)CC(=O)Nc2cccc(S(=O)(=O)N(C)c3ccccc3)c2)c1OC	?	?	/	-20%	?	?
Nc1ccc(-c2nc3cc(N)ccc3s2)cc1	?	?	1%	-12%	?	-11%
Cn1c(=O)c2c(nc(NCc3ccco3)n2C/C=C/c2ccccc2)n(C)c1=O	10µM*	2.5µM*	-13%	-1%	13µM*	14µM*
Cc1ccc(CSc2nc3ccccc3c(=O)n2C)cc1	-15%	?	-11%	16%	?	?
COc1ccc(OC)c(Nc2nc(-c3sc(NC(=O)CC(C)C)nc3C)cs2)c1	/	2.8µM*	2%	2%	/	-3%
Cc1nn(Cc2ccc(Cl)cc2)c(C)c1NC(=O)c1cc(C(C)C)on1	-28%[46.1 µM]	11µM*	-6%	-12%	?	?
Cc1nc(Nc2ccc(Cl)c(Cl)c2)sc1C(=O)Nc1ccccc1	?	8.9µM*	-20%	?	?	-21%
Cc1cc(Br)ccc1NC(=O)c1c(C)oc2ncnc(N3CCCCC3)c12	-1%[46.1 µM]	/	11%	/	/	-26%
C#CCNC(=O)C[C@@H]1C[C@@]2(C(=O)OCC)CCC=C2N(Cc2ccco2)C1=O	/	/	/	5%	/	-6%
Cc1c(C#N)c(N)nc2c3c(sc12)NC(=O)CC3c1ccc(Cl)cc1 (configuration not stated)	?	22µM*	-5%	22%	?	22µM*
O=C1/C(=C/c2ccc(O)cc2)COc2ccccc21	9%	6%	?	?	14%	-6%
COc1cccc(Cn2c(=O)n(CC3CCC(C(=O)N4CCOCC4)CC3)c(=O)c3sccc32)c1 (configuration not stated)	?	/	0%	/	/	0%
CCN(CC)CCN(C(=O)c1cc2ccccc2cc1OC)c1nc2ccc(OC)cc2s1	/	11µM*	5%	-3%	/	-19%
Cc1ccc2c(=O)cc(C(=O)Nc3c(C)cccc3C)oc2c1	-4%[46.1 µM]	/	-2%	/	-10%[46.1 µM]	0%
COC(=O)[C@@H]1C[C@H](NC(=O)c2cc(C(F)(F)F)ccc2Cl)CN1Cc1cccc(O)c1	/	/	/	/	/	-11%
COc1ccccc1C(=O)N[C@@H]1c2ccccc2C2(CCN(Cc3ccc(C)o3)CC2)[C@H]1O	/	/	/	/	/	-4%

Source: PubChem
